# Source: PubChem BioAssay AID1259313 (Sanford-Burnham Center for Chemical Genomics, 2017)
# “And” between values parts separate entries of the source, which are not always exact repeats. Equal values may be shown once. In all, about 340,000 compounds went through this assay and about 8,500 (2.5%) were called active. Only a selection was taken, and actives are over-represented in it overall. Unmarked numbers belong to inactive results.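 The calls were made as follows: active = melting temperature shift of at least 10% of the positive control shift, at one fixed dose; inactive = the rest.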
# System: Glutamate receptor ionotropic, NMDA 3A (GRIN3A) ligand-binding domain
# Experiment: binders of NR3A ligand-binding domain, primary screen, biophysical, differential scanning fluorimetry, uHTS (AID 1259313)
# Conditions: NR3A LBD differential scanning fluorimetry, at 25 µM, hits give high values, 0% = protein alone, 100% = glycine-bound protein
row,SMILES,Tm shift relative to glycine control
1,C=CCSc1nsc(NC(=O)Nc2cccc(C(C)=O)c2)n1,15.6% (active)
2,NC(=O)C[C@@H]1NC(=O)CNC(=O)c2cc([N+](=O)[O-])cc(I)c2NCCC(C(N)=O)NC1=O (stereo partly specified),-1.1%
3,Cc1ccc(S(=O)(=O)N2CCCCC2)cc1NC(=O)[C@@H]1CCCN1C(=O)c1cccs1,-0.43%
4,COc1cc2[nH]c(=S)n(CCN3CCCCC3C)c(=O)c2cc1OC (stereo unspecified),-1.68%
5,O=C1OCCN1C(=O)[C@H]1[C@H](c2ccc(F)cc2)C(c2ccccc2)=NN1c1ccc(Br)cc1,16% (active)
6,Cc1ccc2nsnc2c1NC(=O)c1ccccc1[N+](=O)[O-],-9.29%
7,CCCNC(=O)c1ccccc1NC(=O)CSCc1ccc(OC)cc1,12.7% (active)
8,CN(C)CCCNC(=S)NCc1ccc(Cl)cc1,2.67%
9,CCN1C(=O)[C@@H]2[C@@H](c3ccc(-c4cccc(Cl)c4)cc3)N3CCC[C@@]3(C(=O)OC)[C@@H]2C1=O,-0.81%
10,CC(C)c1cc(C(=O)N/N=C/C(Br)=C/c2ccccc2)n[nH]1,6.56%
11,CN(C)S(=O)(=O)N1CCC(Oc2cccc(C(=O)NCCCC3CCCC3)c2)CC1,0.18%
12,CCN(c1ccccc1)S(=O)(=O)c1ccc(OCC(=O)N2CCCC2)cc1,-0.92%
13,O=C(NCCc1c[nH]c2ccccc12)C1CCN(Cc2ccc(Br)cc2)CC1,-4.03%
14,CCOc1ccccc1NC(=O)Cn1nnc(C(=O)NCc2cccs2)c1N,-0.84%
15,O=C1N=C(N2CCc3ccccc3C2)S/C1=C\c1ccc(O)cc1,-10.4%
16,O=[N+]([O-])c1ccc2[nH]c3c(c2c1)CCCC3O (stereo unspecified),5.4%
17,O=C1c2ccccc2C(O)N1Cc1ccccc1Cl (stereo unspecified),12.8% (active)
18,CC(C)c1ccc(Nc2nnc(SCC(=O)c3nnc(-c4ccccc4)o3)s2)cc1,19.9% (active)
19,CCCCCCC(=O)Nc1nc(C)c(-c2csc(Nc3cccc(OC)c3)n2)s1,4.39%
20,C(=N\Nc1ccc2ccccc2n1)/c1ccc2c(c1)OCO2,-7.73%
21,Cc1c(C(=O)Nc2ccccc2Cl)oc2ccc(S(=O)(=O)N3CCC4(CC3)OCCO4)cc12,-0.83%
22,CCOC(=O)C1CCCN(C(=O)Cn2ncc3c(=O)oc4ccc(C)cc4c32)C1 (stereo unspecified),-4.2%
23,Cc1cc(F)ccc1S(=O)(=O)Nc1ncnc2scc(-c3ccc(F)cc3)c12,10.2% (active)
24,COc1cc(NS(=O)(=O)c2ccc(NC(=S)NC(=O)c3ccccc3)cc2)nc(OC)n1,-2.53%

row,SMILES,Tm shift relative to glycine control
1,CC(C)Oc1ccc(/C=N/NC(=O)c2nnn(-c3nonc3N)c2CN(C)C2CCCCC2)cc1,2.01%
2,Cc1ccc(-c2cn3cc([N+](=O)[O-])ccc3n2)cc1,0.72%
3,COc1cc(OC)c(C(=O)Nc2ccccc2-c2ccccc2)cc1OC,11.5% (active)
4,CS/C(=C\[N+](=O)[O-])Nc1ccc(C)cc1,-1.04%
5,COc1cc(/C=C2\CCCc3c2nc2ccccc2c3C(=O)O)cc(Cl)c1O,-0.18%
6,O=C(NCCc1ccc(Cl)cc1Cl)c1cc([N+](=O)[O-])c[nH]c1=O,-10.1%
7,CC(=O)N1C(=O)/C(=C2\SC(=S)N(NC(=O)c3ccc(O)cc3)C2=O)c2ccccc21,21.7% (active)
8,N#Cc1cc([N+](=O)[O-])ccc1NC(=O)COC(=O)c1cnccn1,0.45%
9,CC(C)(Oc1ccc(C2CC2(Cl)Cl)cc1)C(=O)O (stereo unspecified),-0.77%
10,Cc1ccc(S(=O)(=O)N2CCN=C2SCc2c(F)cccc2Cl)cc1,0.68%
11,CC(C)OC(=O)c1ccc(NCc2cc(O)ccc2O)cc1Cl,-1.69%
12,Cc1ccc(NC(=O)CC2S/C(=N/N=C3\CCCc4ccccc43)NC2=O)cc1 (stereo unspecified),25.5% (active)
13,COc1ccccc1S(=O)(=O)c1c(C)cc(C)[nH]c1=O,-0.69%
14,CCN(CC)CCCNC(=O)c1cn(C)c2ccc(S(=O)(=O)N(C)C3CCCCC3)cc2c1=O,-1.61%
15,COC(=O)C1=C(C)N(C)C(=O)NC1c1ccc([N+](=O)[O-])o1 (stereo unspecified),-3.85%
16,Cc1nc2ccc(NC(=O)C3CCCCC3)cc2s1,-3.66%
17,Cc1ccc(C2(C)NC(=O)N(CC(=O)Nc3ccccc3C(=O)N3CCCCC3)C2=O)cc1 (stereo unspecified),-1.86%
18,C=CCN(c1ccc(Cl)cc1)S(=O)(=O)c1cccc(C(=O)OCC(=O)N(C)C)c1,-2.3%
19,Cc1ccc(-n2cc3ccc([N+](=O)[O-])cc3n2)cc1,13.3% (active)
20,CCC(C)(C)NC(=O)/C=C/c1cc(OC)c(OC)c(S(=O)(=O)N2CCc3ccccc32)c1,0.08%
21,O=S(=O)(Nc1ccccc1Br)c1cccs1,0.85%
22,COc1ccc(-c2noc(C(C)NS(=O)(=O)c3ccc(NC(C)=O)cc3)n2)cc1 (stereo unspecified),-8.89%
23,COc1ccc(CNC(=O)C2CCN(S(=O)(=O)c3ccc(SC)cc3)CC2)cc1,1%
24,Cc1cc(C)c(NC(=O)CN2CCOCCOCCOCCOCC2)c(C)c1,0.86%

row,SMILES,Tm shift relative to glycine control
1,O=C(Nc1ccccc1)Nc1nc2ccccc2s1,26.3% (active)
2,CCOC(=O)c1c(C)oc2cc(Sc3ccccc3)c(O)c(O)c12,1.87%
3,O=C(c1cnn(-c2ccc(Cl)cc2)c1)c1ccccc1O,-2.84%
4,COc1cc(/C=C/CNC[C@H]2O[C@@H](n3cnc(C(N)=O)n3)[C@H](O)[C@@H]2O)ccc1O,-1.5%
5,O=C(Nc1cccc(Cl)c1)Nc1ccccc1NS(=O)(=O)c1cccs1,30.3% (active)
6,Cc1ccc(S(=O)(=O)N(c2cccc(C)c2)C2CCS(=O)(=O)C2)cc1 (stereo unspecified),-3.26%
7,CC(C)Cn1cnc2c(SCc3ccc(Cl)cc3)nc(N)nc21,-6.54%
8,COc1ccc(NC(=O)NCCN2CCN(c3ccc(C)cc3)CC2)c(Cl)c1,-3.16%
9,c1ccc(CN2CCC(N=C3NN=C(c4ccc5c(c4)OCCO5)CS3)CC2)cc1,-2.04%
10,O=C(NCc1cccs1)c1ccc(CS(=O)Cc2ccccc2Cl)o1 (stereo unspecified),0.47%
11,C/C(Cc1ccccc1)=N\NC(=O)CNC(=O)c1ccccc1Cl,0%
12,O=C(N/N=C/c1sc(N2CCCCC2)nc1-c1cccs1)c1cccnc1,-0.4%
13,C#C[C@]1(O)CC[C@H]2[C@@H]3CCC4=CC(=O)CC[C@@H]4[C@H]3CC[C@@]21CC,1.26% and -0.79%
14,COC(=O)c1ccc(NCc2cc(O)ccc2O)cc1,5.08%
15,CCOC(=O)c1ccc(NC(=O)c2c(N)n(C)c(=O)[nH]c2=O)cc1,0.72%
16,Cc1cccc(C)c1OCC(=O)NC(Cc1c[nH]c2ccccc12)C(=O)O (stereo unspecified),0.33%
17,O=C(c1ccc(F)cc1)N1CCC(n2nnc3ccccc32)CC1,3.22%
18,C=CCOc1ccc(/C=C2\SC(=S)N(CCC(=O)O)C2=O)cc1,1.33%
19,O=C(O)c1cccc(S(=O)(=O)N2CC=C(c3ccccc3)CC2)c1,1.73%
20,CCOC(=O)c1ccc(NC(=O)CS(=O)(=O)c2cn(CC)c3ccccc23)cc1,-11.8%
21,O=C(CSc1nnc(-c2ccncc2)o1)Nc1cccc(Cl)c1,-2.14%
22,c1ccc(-c2ccc3c(c2)NC(C2Nc4cc(-c5ccccc5)ccc4O2)O3)cc1 (stereo unspecified),0.36%
23,CNS(=O)(=O)c1ccc(NC(=O)Nc2ccc3c(c2)OCO3)cc1,11.2% (active)
24,Cc1cc(C)c(OCC(=O)N(Cc2cccs2)C2CCS(=O)(=O)C2)c(C)c1 (stereo unspecified),-2.05%

row,SMILES,Tm shift relative to glycine control
1,Cn1cc(S(=O)(=O)NC(c2ccccc2)c2ccccc2)c(=O)n(C)c1=O,-0.16%
2,CC1(NC(=O)CCS(=O)(=O)c2ccc(Cl)cc2)CCS(=O)(=O)C1 (stereo unspecified),1.08%
3,Cc1cccc(NC(=O)Nc2cccc(Oc3c(F)c(F)c(F)c(F)c3F)c2)c1,29.1% (active)
4,CSc1nc2c(c(=O)[nH]1)C(c1cccc(Cl)c1Cl)CC(=O)N2 (stereo unspecified),-1.69%
5,COc1cccc2c1C(=O)c1c(O)c3c(c(O)c1C2=O)CC(O)(C(C)=NNC(=O)c1ccc(Cl)c(Cl)c1)CC3OC1CC(N)C(O)C(C)O1 (stereo unspecified),-18.1%
6,CCCCC(=O)N(c1ccc(OC)cc1)C1C=CS(=O)(=O)C1 (stereo unspecified),-8.09%
7,O=C(CN1CCc2ccccc2C1)Nc1cccc(S(=O)(=O)N2CCOCC2)c1,0.42%
8,COc1ccccc1Cn1c(C)nnc1-c1cnn(C)c1N,1%
9,COc1ccc(-c2cc(C(=O)n3cnc4ccccc43)c3ccccc3n2)cc1,-1.16%
10,O=C1OCCN1C(=O)[C@H]1[C@H](c2ccccc2)C(c2ccc(F)cc2)=NN1c1ccccc1,-6.51%
11,CN1C(=O)C(CC(N)=O)N(NC(=O)c2ccc(Cl)cc2)C1=S (stereo unspecified),-3.25%
12,NC1=C([N+](=O)[O-])C(c2ccccc2)C2=C(CCCC2=O)O1 (stereo unspecified),-0.34%
13,CC1CCCN(S(=O)(=O)c2ccc(N(C(=O)c3cnccn3)C(C(=O)NC3CCCCC3)c3cccs3)cc2)C1 (stereo unspecified),1.68%
14,COc1ccc(NC(=O)C(=O)NCC(=O)Nc2cccc(C(F)(F)F)c2)cc1,7.67%
15,C/C(=N/NC(=O)C1COc2ccccc2O1)c1ccco1 (stereo unspecified),0.45%
16,CNc1nccc(-c2ccc(Cl)cc2)c1C#N,-0.74%
17,O=C(N/N=C/c1ccc([N+](=O)[O-])cc1)c1c[nH]c2ccccc12,26.3% (active)
18,O=C(NN=Cc1ccc([N+](=O)[O-])cc1)C1CC1,-0.92%
19,O=C(c1ccco1)N1CCN=C1SCc1cccc(Cl)c1,0.08%
20,O=C(NN=CC=Cc1ccccc1)C(O)C(O)C(=O)NN=CC=Cc1ccccc1 (stereo unspecified),3.13%
21,O=C(/C=C\NCC(=O)c1ccccc1)c1ccccc1,12.7% (active)
22,CN(C)/C=C(/C(=O)c1ccc(Cl)c(Cl)c1)c1nnnn1-c1ccccc1,-0.1%
23,CCc1cc(C(N)=O)c(NC(=O)c2ccc(OC)cc2)s1,12.6% (active)
24,COc1ccc(/C=C(\C#N)c2c[nH]c3ccccc23)cc1,35.2% (active)
